# Assay results from PubChem BioAssay (EPA / NIEHS).
# Records with an inconclusive call do not appear. Activity calls are given as the source filed them. The calls were made as follows: active = hit-call score of the fitted dose curve at least 0.9, where 1 is the maximum; inconclusive = response in the unintended direction; inactive = score below 0.9.
# What was measured:
# [1] = system: guinea pig Dopamine Transporter (DAT), gene 100714898; test: NVS_TR_gDAT: NovaScreen (NVS) Transporter Assay for guinea pig Dopamine Transporter (DAT) (AID 2283369);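 also: active compounds lower bound radioligand signal relative to DMSO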
# Summary of the method: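 Guinea pig striatal membranes, cell-free radioligand binding with filter-based scintillation counting, read 2 h after dosing. Loss of signal versus DMSO baseline; single-concentration primary (25 uM) then concentration-response up to 50 uM.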
# [2] = molecular target: human Dopamine Transporter (DAT), SLC6A3 (gene 6531) (UniProt Q01959); test: NVS_TR_hDAT: NovaScreen (NVS) Transporter Assay for human Dopamine Transporter (DAT) (AID 2283374);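 also: activity means loss of bound radioligand signal relative to DMSO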
# Summary of the method: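 Duplicate single-point screening at 25 uM preceded concentration-series follow-up of actives. Binding was measured by competitive displacement of a radioligand from DAT protein, filter-counted by scintillation 1 h after dosing. Decrease relative to DMSO taken as activity.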
# [3] = molecular target: human Norepinephrine Transporter (NET), SLC6A2 (gene 6530) (UniProt P23975); test: NVS_TR_hNET: NovaScreen (NVS) Transporter Assay for human Norepinephrine Transporter (NET) (AID 2283377);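 also: cell-free membrane protein extracted from CHO cells expressing human NET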;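 as to AC50: displacement of radioligand from human NET seen as loss of scintillation signal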
# Summary of the method: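 Single-concentration duplicate screen at 25 uM, then concentration-response for actives; displacement of specific radioligand from human NET in CHO membrane extracts, filter-based scintillation detection at 1 h relative to DMSO.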
# [4] = molecular target: Estrogen receptor beta (Homo sapiens) (UniProt Q92731); test: OT_ER_ERbERb_1440: Odyssey Thera (OT) 24-hour HEK293T Protein-Complementation Assay for Estrogen Receptor-beta/-beta Homodimer (AID 2283380);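 also: fluorescence gain from ER beta LBD homodimer complementation read by laser scanning cytometry; scored as signal increase over DMSO baseline for both agonists and antagonists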
# Summary of the method: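 Fluorescence increase, nuclear for agonists or whole-cell for antagonists, relative to DMSO vehicle, quantified by laser scanning cytometer after fixation and Draq5 staining. Readout from 24 h treatment of HEK293T cells carrying complementation-paired ER beta LBD (aa 310-547).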
# [5] = molecular target: Peroxisome proliferator-activated receptor gamma (Homo sapiens) (UniProt P37231); test: NVS_NR_hPPARg: NovaScreen (NVS) Nuclear Receptor Binding Assay for human Peroxisome Proliferator-activated Receptor gamma (PPARg) (AID 2283370)
# Summary of the method: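 Cell-free fluorescence polarization binding to human PPARg protein, read 2 h after dosing. Primary screen in duplicate at 25 uM, actives followed in concentration series; loss of signal relative to DMSO scored.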
# [6] = molecular target: human Serotonin Transporter (SERT), SLC6A4 (gene 6532) (UniProt P31645); test: NVS_TR_hSERT: NovaScreen (NVS) Transporter Assay for human Serotonin Transporter (SERT) (AID 2283372)
# Summary of the method: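 Human platelet membrane preparation; displacement of radioligand from serotonin transporter measured after 1 h by filtration and scintillation counting. Single 25 uM duplicate screen, then concentration series for actives, with DMSO as negative baseline.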
# [7] = molecular target: rat Serotonin Transporter (SERT), Slc6a4 (gene 25553) (UniProt P31652); test: NVS_TR_rSERT: NovaScreen (NVS) Transporter Assay for rat Serotonin Transporter (SERT) (AID 2283375)
# Summary of the method: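 Rat forebrain membranes; radioligand displacement at SERT read by filter-based scintillation counting, 1 h after dosing. Screened in duplicate at 25 uM, actives then run in concentration series; loss of signal versus DMSO baseline.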
# [8] = molecular target: Agonist Androgen Response Element (ARE), AR (gene 367) (UniProt P10275); test: OT_AR_ARELUC_AG_1440: Odyssey Thera (OT) 24-hour CHO-K1 Luciferase Assay for Agonist Androgen Response Element (ARE) (AID 2283379)
# Summary of the method: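 Readout: luciferase bioluminescence from CHO-K1 ARE-luc cells, measured 24 h post-dosing; agonism = increased mean luminescence vs DMSO controls, fitted in positive direction.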
# Sequence of Agonist Androgen Response Element (ARE), AR (gene 367) (P10275 whole entry, looked up): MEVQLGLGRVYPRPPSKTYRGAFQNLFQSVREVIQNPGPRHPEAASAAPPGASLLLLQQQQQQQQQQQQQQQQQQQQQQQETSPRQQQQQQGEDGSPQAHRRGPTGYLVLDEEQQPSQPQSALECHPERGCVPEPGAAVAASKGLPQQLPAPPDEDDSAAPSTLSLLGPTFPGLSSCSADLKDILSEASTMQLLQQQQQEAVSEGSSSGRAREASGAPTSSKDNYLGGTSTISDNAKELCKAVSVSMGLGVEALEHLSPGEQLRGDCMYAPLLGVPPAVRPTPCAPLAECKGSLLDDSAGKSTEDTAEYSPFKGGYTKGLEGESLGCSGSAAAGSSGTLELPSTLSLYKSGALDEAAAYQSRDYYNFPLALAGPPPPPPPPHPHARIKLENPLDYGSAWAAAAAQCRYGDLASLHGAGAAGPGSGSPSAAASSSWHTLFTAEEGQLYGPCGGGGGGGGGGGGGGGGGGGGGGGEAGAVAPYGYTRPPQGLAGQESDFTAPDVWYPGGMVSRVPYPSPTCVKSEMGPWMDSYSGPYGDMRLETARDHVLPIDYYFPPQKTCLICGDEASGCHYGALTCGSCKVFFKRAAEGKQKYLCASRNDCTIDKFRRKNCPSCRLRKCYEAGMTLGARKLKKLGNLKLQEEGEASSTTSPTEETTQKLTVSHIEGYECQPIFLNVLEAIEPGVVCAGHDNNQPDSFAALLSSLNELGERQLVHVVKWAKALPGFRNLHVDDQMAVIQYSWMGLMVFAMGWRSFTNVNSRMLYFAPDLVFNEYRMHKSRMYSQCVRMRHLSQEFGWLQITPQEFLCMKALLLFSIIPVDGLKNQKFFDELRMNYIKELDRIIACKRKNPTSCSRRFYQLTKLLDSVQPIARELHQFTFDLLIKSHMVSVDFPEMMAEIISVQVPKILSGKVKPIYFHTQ
# Sequence of Estrogen receptor beta (Homo sapiens) (Q92731 whole entry, looked up, the tested form may be a part): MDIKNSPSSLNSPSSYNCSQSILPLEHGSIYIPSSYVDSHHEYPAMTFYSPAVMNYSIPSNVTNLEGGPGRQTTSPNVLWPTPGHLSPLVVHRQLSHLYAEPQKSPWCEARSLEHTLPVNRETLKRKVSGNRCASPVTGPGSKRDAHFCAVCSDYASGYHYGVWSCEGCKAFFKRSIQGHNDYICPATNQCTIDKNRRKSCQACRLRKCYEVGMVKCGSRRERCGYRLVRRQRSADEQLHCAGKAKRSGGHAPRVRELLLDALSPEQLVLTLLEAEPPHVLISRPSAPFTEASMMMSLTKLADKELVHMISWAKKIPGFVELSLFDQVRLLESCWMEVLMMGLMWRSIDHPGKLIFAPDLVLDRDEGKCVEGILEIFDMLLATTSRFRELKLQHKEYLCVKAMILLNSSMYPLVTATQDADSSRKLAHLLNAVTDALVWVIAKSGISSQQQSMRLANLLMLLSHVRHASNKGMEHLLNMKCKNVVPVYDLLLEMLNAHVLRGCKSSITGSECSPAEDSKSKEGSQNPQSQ
# Sequence of human Norepinephrine Transporter (NET), SLC6A2 (gene 6530) (P23975 whole entry, looked up): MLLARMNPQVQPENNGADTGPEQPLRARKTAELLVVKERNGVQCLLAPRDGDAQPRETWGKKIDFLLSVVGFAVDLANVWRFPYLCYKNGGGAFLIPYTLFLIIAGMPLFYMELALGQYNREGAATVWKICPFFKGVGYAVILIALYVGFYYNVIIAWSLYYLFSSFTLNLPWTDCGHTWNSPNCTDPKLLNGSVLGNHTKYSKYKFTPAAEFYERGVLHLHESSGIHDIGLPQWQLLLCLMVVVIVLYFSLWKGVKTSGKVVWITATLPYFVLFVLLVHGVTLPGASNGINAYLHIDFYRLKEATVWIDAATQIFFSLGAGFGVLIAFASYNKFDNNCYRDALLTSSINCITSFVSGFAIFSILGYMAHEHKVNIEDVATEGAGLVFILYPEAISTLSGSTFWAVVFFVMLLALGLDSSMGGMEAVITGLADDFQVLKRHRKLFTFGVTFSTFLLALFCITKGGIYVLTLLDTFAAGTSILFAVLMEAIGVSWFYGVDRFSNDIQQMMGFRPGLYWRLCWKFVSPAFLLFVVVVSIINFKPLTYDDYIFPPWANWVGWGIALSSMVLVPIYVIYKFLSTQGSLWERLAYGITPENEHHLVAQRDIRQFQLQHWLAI
# Sequence of Peroxisome proliferator-activated receptor gamma (Homo sapiens) (P37231 whole entry, looked up): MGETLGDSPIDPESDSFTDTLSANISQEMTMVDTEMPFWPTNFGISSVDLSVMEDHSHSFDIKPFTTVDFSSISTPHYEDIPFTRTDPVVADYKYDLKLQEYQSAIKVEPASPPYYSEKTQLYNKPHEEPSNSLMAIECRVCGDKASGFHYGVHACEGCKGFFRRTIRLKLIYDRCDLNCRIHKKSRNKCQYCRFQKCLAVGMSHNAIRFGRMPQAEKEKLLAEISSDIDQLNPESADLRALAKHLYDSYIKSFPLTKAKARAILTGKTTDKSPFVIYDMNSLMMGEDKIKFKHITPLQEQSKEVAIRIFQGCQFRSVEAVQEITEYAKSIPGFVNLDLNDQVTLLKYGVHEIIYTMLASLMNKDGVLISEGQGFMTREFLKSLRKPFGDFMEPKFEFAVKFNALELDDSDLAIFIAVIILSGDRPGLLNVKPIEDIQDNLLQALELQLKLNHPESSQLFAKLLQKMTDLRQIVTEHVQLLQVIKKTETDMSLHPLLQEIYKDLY
# Sequence of human Serotonin Transporter (SERT), SLC6A4 (gene 6532) (P31645 whole entry, looked up): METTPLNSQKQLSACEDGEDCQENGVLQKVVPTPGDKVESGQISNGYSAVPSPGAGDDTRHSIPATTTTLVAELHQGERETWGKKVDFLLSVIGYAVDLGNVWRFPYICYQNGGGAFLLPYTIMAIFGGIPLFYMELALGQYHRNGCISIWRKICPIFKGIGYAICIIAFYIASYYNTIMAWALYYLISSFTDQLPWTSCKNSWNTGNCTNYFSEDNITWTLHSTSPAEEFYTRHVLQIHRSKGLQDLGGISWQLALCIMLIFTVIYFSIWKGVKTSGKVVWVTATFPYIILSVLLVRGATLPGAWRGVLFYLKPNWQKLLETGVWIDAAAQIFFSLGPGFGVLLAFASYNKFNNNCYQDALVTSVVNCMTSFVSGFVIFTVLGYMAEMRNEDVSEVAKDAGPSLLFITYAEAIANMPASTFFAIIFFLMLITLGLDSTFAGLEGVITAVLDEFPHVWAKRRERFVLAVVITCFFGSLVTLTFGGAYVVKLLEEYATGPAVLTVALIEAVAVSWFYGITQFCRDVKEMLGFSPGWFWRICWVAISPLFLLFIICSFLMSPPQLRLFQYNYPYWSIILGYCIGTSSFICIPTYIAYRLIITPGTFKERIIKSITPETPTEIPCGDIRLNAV
# Sequence of human Dopamine Transporter (DAT), SLC6A3 (gene 6531) (Q01959 whole entry, looked up): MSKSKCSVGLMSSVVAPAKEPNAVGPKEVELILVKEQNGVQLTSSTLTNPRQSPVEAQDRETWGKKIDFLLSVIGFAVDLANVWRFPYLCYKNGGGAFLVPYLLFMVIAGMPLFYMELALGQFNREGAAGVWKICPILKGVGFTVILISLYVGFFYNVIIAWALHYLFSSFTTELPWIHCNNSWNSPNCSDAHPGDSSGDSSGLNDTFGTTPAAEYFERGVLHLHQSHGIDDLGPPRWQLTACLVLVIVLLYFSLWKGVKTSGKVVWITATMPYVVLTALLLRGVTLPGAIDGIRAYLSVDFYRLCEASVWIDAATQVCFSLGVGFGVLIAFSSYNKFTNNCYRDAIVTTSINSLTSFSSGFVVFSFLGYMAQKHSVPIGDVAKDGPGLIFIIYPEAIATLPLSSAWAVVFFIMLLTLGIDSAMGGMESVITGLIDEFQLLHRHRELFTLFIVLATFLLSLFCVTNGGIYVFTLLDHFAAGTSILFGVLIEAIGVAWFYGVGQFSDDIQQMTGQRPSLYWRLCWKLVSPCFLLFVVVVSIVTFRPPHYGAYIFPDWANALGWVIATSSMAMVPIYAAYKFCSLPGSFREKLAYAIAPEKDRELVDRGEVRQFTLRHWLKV
# Sequence of rat Serotonin Transporter (SERT), Slc6a4 (gene 25553) (P31652 whole entry, looked up): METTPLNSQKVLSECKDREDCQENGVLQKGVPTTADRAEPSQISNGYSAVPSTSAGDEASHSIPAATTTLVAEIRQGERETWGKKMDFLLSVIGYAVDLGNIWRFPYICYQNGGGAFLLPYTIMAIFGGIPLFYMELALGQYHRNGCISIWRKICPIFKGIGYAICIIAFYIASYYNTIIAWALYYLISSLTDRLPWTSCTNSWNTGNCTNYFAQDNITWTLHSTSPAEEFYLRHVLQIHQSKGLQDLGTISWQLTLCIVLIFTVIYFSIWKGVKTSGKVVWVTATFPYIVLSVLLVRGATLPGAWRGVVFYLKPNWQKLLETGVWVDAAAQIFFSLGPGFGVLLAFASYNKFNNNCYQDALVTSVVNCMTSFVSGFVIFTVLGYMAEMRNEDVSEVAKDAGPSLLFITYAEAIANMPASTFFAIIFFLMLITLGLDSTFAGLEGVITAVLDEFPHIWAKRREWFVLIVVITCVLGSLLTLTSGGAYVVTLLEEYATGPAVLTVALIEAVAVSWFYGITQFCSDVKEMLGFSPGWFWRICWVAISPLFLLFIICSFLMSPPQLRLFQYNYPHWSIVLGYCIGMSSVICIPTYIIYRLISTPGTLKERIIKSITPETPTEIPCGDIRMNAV
smiles,measurement,setting,value
CC(=O)OCCC(C)C,outcome,[1],inactive
same,outcome,[2],inactive
same,outcome,[3],inactive
same,outcome,[4],inactive
Clc1nc(Cl)c(Cl)c(Cl)c1Cl,outcome,[5],inactive
same,outcome,[4],inactive
CCOc1cccc(-n2cc(C(=O)N3CCN(c4cc(C(=O)O)c5ccccc5c4)CC3)nc2-c2ccc(C)cc2)c1,AC50,[1],23.8 µM (active)
same,outcome,[5],inactive
same,AC50,[6],34.2 µM (active)
same,AC50,[2],8.21 µM (active)
same,AC50,[7],14.7 µM (active)
same,AC50,[3],13.7 µM (active)
same,outcome,[8],inactive
same,outcome,[4],inactive
CCCCC(CC)COC(=O)c1ccc(C(=O)OCC(CC)CCCC)cc1 (stereo not drawn),outcome,[5],inactive
same,outcome,[8],inactive
COc1ccc(-n2nc(C(F)F)cc2-c2ccc(S(C)=O)cc2)cc1 (stereo not drawn),outcome,[5],inactive
O=C(O)CCN(C1(C(=O)NO)CCCC1)S(=O)(=O)c1ccc(Oc2ccc(F)cc2)cc1,outcome,[4],inactive
CC(C)CCCCCCOC(=O)c1ccc(C(=O)OCCCCCCC(C)C)c(C(=O)OCCCCCCC(C)C)c1,outcome,[4],inactive
CC(C)=CCCC(C)=CC=O,outcome,[4],inactive
CCOCCO,outcome,[4],inactive
CC[C@H](C)C(=O)O[C@H]1C[C@@H](C)C=C2C=C[C@H](C)[C@H](CC[C@@H]3C[C@@H](O)CC(=O)O3)[C@H]21,outcome,[4],inactive
CCNc1ccccc1,outcome,[8],inactive
same,outcome,[4],inactive
C=CCCCCCCCCC(=O)O,outcome,[4],inactive
On1ccccc1=S,outcome,[4],inactive
COCCOc1cc2cc(C(=O)NC3CCN(C(C)C)CC3)n(CC(=O)Nc3ccc(Cl)cn3)c2cn1,AC50,[6],15.4 µM (active)
same,AC50,[3],5.89 µM (active)
same,AC50,[4],58 µM (active)
CCOCCOCCOCCO,outcome,[4],inactive
CCCCCCCCO,outcome,[4],inactive
O=C1CCCCCN1,outcome,[4],inactive
CCOC(=O)CC(CC(=O)OCC)(OC(C)=O)C(=O)OCC,outcome,[4],inactive
C1N2CN3CN1CN(C2)C3,outcome,[8],inactive
same,outcome,[4],inactive
CC[C@H]1OC(=O)[C@H](C)[C@@H](O[C@H]2C[C@@](C)(OC)[C@@H](O)[C@H](C)O2)[C@H](C)[C@@H](O[C@@H]2O[C@H](C)C[C@H](N(C)C)[C@H]2O)[C@](C)(O)C[C@@H](C)C(=O)[C@H](C)[C@@H](O)[C@]1(C)O,outcome,[4],inactive
COC(=O)c1ccccc1O,outcome,[4],inactive
O=c1n(CC2CO2)c(=O)n(CC2CO2)c(=O)n1CC1CO1 (stereo not drawn),outcome,[4],inactive
